Inhibition data for twelve compounds are collected here from ChEMBL document CHEMBL3433997, “St. Jude Leishmania screening dataset” (2016).

Format in all cases: functional
For experiment [1], the target named is Solute carrier family 2, facilitated glucose transporter member 1 (Homo sapiens) (UniProt P11166). Kind of experiment: ST_JUDE_LEISH: Cytotoxicity at 2uM final concentration against transgenic Leishmania Mexicana promastigotes LmGLUT1 that are glucose transport deficient and complemented with the human glucose transporter GLUT1. Activity is measured by DNA content using SYBR green in vitro.

Experiment [2] has as its target Hexose transporter 1 (Plasmodium falciparum) (UniProt O97467). Description: ST_JUDE_LEISH: Cytotoxicity at 2uM final concentration against transgenic Leishmania Mexicana promastigotes LmPfHT that are glucose transport deficient and complemented with the Plasmodium falciparum hexose transporter. Activity is measured by DNA content using SYBR green in vitro.
The target of experiment [3] is Glucose transporter (Leishmania mexicana) (UniProt O61059). Kind of experiment: ST_JUDE_LEISH: Cytotoxicity at 2uM final concentration against transgenic Leishmania Mexicana promastigotes LmGT2 that are glucose transport deficient and complemented with the L. Mexicana glucose transporter 2. Activity is measured by DNA content using SYBR green in vitro.

Sequence of Solute carrier family 2, facilitated glucose transporter member 1 (Homo sapiens) (P11166 whole entry): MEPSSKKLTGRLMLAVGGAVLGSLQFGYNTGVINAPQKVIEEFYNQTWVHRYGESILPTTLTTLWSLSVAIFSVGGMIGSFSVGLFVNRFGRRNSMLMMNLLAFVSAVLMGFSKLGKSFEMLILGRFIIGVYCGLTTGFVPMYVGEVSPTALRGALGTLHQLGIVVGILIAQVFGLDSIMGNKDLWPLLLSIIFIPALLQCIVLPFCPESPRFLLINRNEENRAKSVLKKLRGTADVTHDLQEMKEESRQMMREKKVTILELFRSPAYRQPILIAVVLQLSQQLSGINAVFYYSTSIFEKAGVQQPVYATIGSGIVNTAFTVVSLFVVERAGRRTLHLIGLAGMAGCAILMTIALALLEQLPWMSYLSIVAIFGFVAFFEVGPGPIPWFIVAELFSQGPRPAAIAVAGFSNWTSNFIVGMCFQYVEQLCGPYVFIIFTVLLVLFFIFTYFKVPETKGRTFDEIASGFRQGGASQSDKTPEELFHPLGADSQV

For `Cc1ccc(OCCCON2C(=N)N=C(N)NC2(C)C)cc1C`, the inhibition (usually the drop in the measured response relative to a control, in per cent) in experiment [1] is 2.79%; in experiment [2], 2.67%; in experiment [3], 1.46%.
As for `CN1CCN(c2ccc(-c3cc(-c4cc(F)c(F)c(F)c4)cnc3N)cc2)CC1`, the results for the inhibition in experiment [1], in experiment [2] and in experiment [3] were 4.36%, 1.8% and 0.2%, respectively.
For `COc1cc(-c2nc3ccc(N4CCN(C)CC4)cc3[nH]2)cc(OC)c1OC` the same measures were 2.08%, 2.62% and 4.21%.
For `COc1cc2nc(N3CCC(CNC(=O)c4ccc(OC(F)(F)F)cc4)CC3)nc(N)c2cc1OC`, the inhibition is -0.03% in experiment [1], 0.04% in experiment [2] and 0.16% in experiment [3].
For `CCN1C(c2ccc(Cl)cc2)C(CNCc2ccccc2O)CC1(C)CO` (stereo unspecified) the same measures were 8.9%, 7.62% and 4.57%.
With `CCc1ccc(C2CCN(CCCCNC(=O)c3ccc(-c4ccc(Cl)cc4)cc3)CC2)c(O)c1`, the inhibition in experiment [1] came to 0.23%; in experiment [2], 2.44%; in experiment [3] it was 2.8%.
Consider `OCC1CCN(Cc2ccc(-c3ccc(-c4nc5cc(C(F)(F)F)ccc5[nH]4)cc3)cc2)CC1`, for which the results for the inhibition in experiment [1], in experiment [2] and in experiment [3] were 5.9%, 8.94% and 3.07%, respectively.
The corresponding values for `CC(=O)N/N=C/[C@H](CCc1ccccc1)NC(=O)[C@H](CC(C)C)NC(=O)c1ccc(OCCN2CCOCC2)cc1` are 2.92%, 6.88% and 3.05%.
Turning to `CC(Cc1ccc(OCCCCOc2ccccc2)cc1)NCCc1ccc(Oc2ccccc2)cc1` (stereo unspecified), the figures for the inhibition in experiment [1], in experiment [2] and in experiment [3] were 87.5%, 84.7% and 78.2%, respectively.
The corresponding values for `CCc1c(C)nc(-n2nc(C)cc2NC(=O)c2cccc3ccccc23)[nH]c1=O` are -3.49%, -1.41% and 3.73%.
As to `COc1ccccc1C1CN(CCNC(=O)c2nc(C)c[nH]2)Cc2ccccc2O1` (stereo unspecified), the inhibition turned out to be 0.43% in experiment [1], 2.02% in experiment [2] and 5.66% in experiment [3].
The corresponding values for `CN(C(=O)c1nn(-c2ccccn2)c2nccc(-c3cccs3)c12)C1CCCCC1` are 5.01%, 5.58% and 3.33%.
